Over roughly 16,000 sequences, “rpm ratio (pull-down/input)” has its median near 0.94; the highest 2% begin near 1.7. The entries come from a sample that favours the highest values as a whole.

For this assay, the target named is T1, MBP-FoxP1dN (Mus musculus, UniProt P58462 326-579).
T1 sequence: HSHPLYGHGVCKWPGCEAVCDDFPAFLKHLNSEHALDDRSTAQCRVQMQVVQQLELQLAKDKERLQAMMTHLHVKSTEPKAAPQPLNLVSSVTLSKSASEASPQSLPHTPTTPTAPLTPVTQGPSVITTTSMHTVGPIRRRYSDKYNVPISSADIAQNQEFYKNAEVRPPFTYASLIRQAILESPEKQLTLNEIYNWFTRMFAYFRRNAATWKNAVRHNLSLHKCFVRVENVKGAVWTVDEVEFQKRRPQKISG
The assay can be described thus: PD-seq (MBP pull-down with sequencing); 20 mM Tris-HCl pH 7.5, 100 mM NaCl, 1.5 mM MgCl2, 0.4 uM protein, 0.1 uM dsDNA library, 30 min, room temperature, amylose pull-down; high values mean tight binding. The following applies: protein: recombinant; tags: His6-MBP; chain copies: 2; dsDNA, one strand shown. The procedure, abridged: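 A fragment of mouse FoxP3 or FoxP1 without its N-terminus, carrying a His6-MBP tag and produced in E. coli, was combined at 0.4 µM with a 0.1 µM degenerate double-stranded DNA library filled in with Klenow. The mixture sat for 30 min at room temperature in Tris pH 7.5 buffer containing NaCl and MgCl2. Protein–DNA complexes were captured on amylose resin, washed three times, and the DNA was freed with proteinase K, barcoded by PCR and sequenced on Illumina. Binding is expressed as reads-per-million enrichment of pull-down over input, with replicates pooled.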
On to “GATGATTGTTCTCCCAGCTGATGAATTTAGTTTTTCGAGTAAACAAATTTTCCTAATCTTTCTGTTCAAGCGCCATCTAC”, for which the binding signal is 1.19 RPM ratio (pull-down/input). As for “GATGATTGTTCTCCCAGCTGATGAATTGTTATAATCGAGTAAACAAATTTTCCTAATCTTTCTGTTCAAGCGCCATCTAC”, the binding signal is 1.59 RPM ratio (pull-down/input). With “GATGATTGTTCTCCCAGCTGATGAATTAGCTCGGTCGAGTAAACAAATTTTCCTAATCTTTCTGTTCAAGCGCCATCTAC”, the binding signal is 0.829 RPM ratio (pull-down/input). The value for “GATGATTGTTCTCCCAGCTGATGAATTTATCGTATCGAGTAAACAAATTTTCCTAATCTTTCTGTTCAAGCGCCATCTAC” was 1.22 RPM ratio (pull-down/input); that for “GATGATTGTTCTCCCAGCTGATGAATTTATATTATCGAGTAAACAAATTTTCCTAATCTTTCTGTTCAAGCGCCATCTAC” was 2.04 RPM ratio (pull-down/input); that for “GATGATTGTTCTCCCAGCTGATGAATTCTCTTATTCGAGTAAACAAATTTTCCTAATCTTTCTGTTCAAGCGCCATCTAC” was 0.995 RPM ratio (pull-down/input).

Consider “GATGATTGTTCTCCCAGCTGATGAATTTCGAGTTTCGAGTAAACAAATTTTCCTAATCTTTCTGTTCAAGCGCCATCTAC”, for which the binding signal was 0.851 RPM ratio (pull-down/input). As for “GATGATTGTTCTCCCAGCTGATGAATTACTTTATTCGAGTAAACAAATTTTCCTAATCTTTCTGTTCAAGCGCCATCTAC”, the figure is 1.15 RPM ratio (pull-down/input). As for “GATGATTGTTCTCCCAGCTGATGAATTATTCTTATCGAGTAAACAAATTTTCCTAATCTTTCTGTTCAAGCGCCATCTAC”, the figure is 1.08 RPM ratio (pull-down/input); as for “GATGATTGTTCTCCCAGCTGATGAATTTGTTAGTTCGAGTAAACAAATTTTCCTAATCTTTCTGTTCAAGCGCCATCTAC”, 1.78 RPM ratio (pull-down/input); as for “GATGATTGTTCTCCCAGCTGATGAATTTGTATTCTCGAGTAAACAAATTTTCCTAATCTTTCTGTTCAAGCGCCATCTAC”, 1.44 RPM ratio (pull-down/input). As for “GATGATTGTTCTCCCAGCTGATGAATTATTGCAATCGAGTAAACAAATTTTCCTAATCTTTCTGTTCAAGCGCCATCTAC”, the figure is 1.49 RPM ratio (pull-down/input); as for “GATGATTGTTCTCCCAGCTGATGAATTGTAAACATCGAGTAAACAAATTTTCCTAATCTTTCTGTTCAAGCGCCATCTAC”, 2.78 RPM ratio (pull-down/input); as for “GATGATTGTTCTCCCAGCTGATGAATTCGTCCCCTCGAGTAAACAAATTTTCCTAATCTTTCTGTTCAAGCGCCATCTAC”, 0.772 RPM ratio (pull-down/input). As to “GATGATTGTTCTCCCAGCTGATGAATTCTGTACTTCGAGTAAACAAATTTTCCTAATCTTTCTGTTCAAGCGCCATCTAC”, the binding signal is 0.932 RPM ratio (pull-down/input). Regarding “GATGATTGTTCTCCCAGCTGATGAATTCATTCGGTCGAGTAAACAAATTTTCCTAATCTTTCTGTTCAAGCGCCATCTAC”, the binding signal was 0.807 RPM ratio (pull-down/input).

As for “GATGATTGTTCTCCCAGCTGATGAATTATGACAATCGAGTAAACAAATTTTCCTAATCTTTCTGTTCAAGCGCCATCTAC”, the binding signal was 1.38 RPM ratio (pull-down/input). As for “GATGATTGTTCTCCCAGCTGATGAATTGGTTTTATCGAGTAAACAAATTTTCCTAATCTTTCTGTTCAAGCGCCATCTAC”, the figure is 1.14 RPM ratio (pull-down/input); as for “GATGATTGTTCTCCCAGCTGATGAATTCCTGTTTTCGAGTAAACAAATTTTCCTAATCTTTCTGTTCAAGCGCCATCTAC”, 2.04 RPM ratio (pull-down/input); as for “GATGATTGTTCTCCCAGCTGATGAATTTTGAGGGTCGAGTAAACAAATTTTCCTAATCTTTCTGTTCAAGCGCCATCTAC”, 0.774 RPM ratio (pull-down/input). The value for “GATGATTGTTCTCCCAGCTGATGAATTGTTTTCTTCGAGTAAACAAATTTTCCTAATCTTTCTGTTCAAGCGCCATCTAC” was 2.03 RPM ratio (pull-down/input). On to “GATGATTGTTCTCCCAGCTGATGAATTCGGGTTCTCGAGTAAACAAATTTTCCTAATCTTTCTGTTCAAGCGCCATCTAC”, for which the binding signal was 0.806 RPM ratio (pull-down/input). The value for “GATGATTGTTCTCCCAGCTGATGAATTTGTTGACTCGAGTAAACAAATTTTCCTAATCTTTCTGTTCAAGCGCCATCTAC” was 2.35 RPM ratio (pull-down/input); that for “GATGATTGTTCTCCCAGCTGATGAATTGTGATGCTCGAGTAAACAAATTTTCCTAATCTTTCTGTTCAAGCGCCATCTAC” was 1.54 RPM ratio (pull-down/input). As for “GATGATTGTTCTCCCAGCTGATGAATTATGGCAATCGAGTAAACAAATTTTCCTAATCTTTCTGTTCAAGCGCCATCTAC”, the figure is 1.23 RPM ratio (pull-down/input); as for “GATGATTGTTCTCCCAGCTGATGAATTTATGATTTCGAGTAAACAAATTTTCCTAATCTTTCTGTTCAAGCGCCATCTAC”, 1.37 RPM ratio (pull-down/input); as for “GATGATTGTTCTCCCAGCTGATGAATTTGCTCGATCGAGTAAACAAATTTTCCTAATCTTTCTGTTCAAGCGCCATCTAC”, 0.994 RPM ratio (pull-down/input). Regarding “GATGATTGTTCTCCCAGCTGATGAATTTTAATCCTCGAGTAAACAAATTTTCCTAATCTTTCTGTTCAAGCGCCATCTAC”, the binding signal was 0.832 RPM ratio (pull-down/input). For the sequence “GATGATTGTTCTCCCAGCTGATGAATTACACTCGTCGAGTAAACAAATTTTCCTAATCTTTCTGTTCAAGCGCCATCTAC”, the binding signal is 1.15 RPM ratio (pull-down/input). As for “GATGATTGTTCTCCCAGCTGATGAATTCCTGAACTCGAGTAAACAAATTTTCCTAATCTTTCTGTTCAAGCGCCATCTAC”, the figure is 0.79 RPM ratio (pull-down/input); as for “GATGATTGTTCTCCCAGCTGATGAATTTGATGCGTCGAGTAAACAAATTTTCCTAATCTTTCTGTTCAAGCGCCATCTAC”, 1.13 RPM ratio (pull-down/input); as for “GATGATTGTTCTCCCAGCTGATGAATTGGTATTCTCGAGTAAACAAATTTTCCTAATCTTTCTGTTCAAGCGCCATCTAC”, 1.02 RPM ratio (pull-down/input). As for “GATGATTGTTCTCCCAGCTGATGAATTGTTGATCTCGAGTAAACAAATTTTCCTAATCTTTCTGTTCAAGCGCCATCTAC”, the figure is 2.06 RPM ratio (pull-down/input).

These data come from paper PMC12820563, “FoxP3 forms a head-to-head dimer in vivo and stabilizes its multimerization on adjacent microsatellites”.
